The sequences below were run against CYLC1 (assay: pooled miR-30 sensor sort-seq; sequence = guide strand). Settings: shRNA.
Also: reference of the scale not given here.

Sequence | sensor-assay potency score (higher = more potent)
TTCAGTATCTGAACCTTTGATT | -0.393
TTCTCTTCTACTATTTGCTTGG | -0.0318
TTGAATCTTTCTTAGCATCCTT | -0.0997
TTTAGTTTTCTCTTCTACTATT | -1.07
TTCATCTTTCTGACTCTCCTTT | 0.625
TATGGGATCATTACTAGTCTTT | -0.233
TATTATCTGTCTTTGAATCTTT | 0.0737
TTGCATCCTTTGCATCTCCTGA | -0.744
TTGAATTTGCAGATGTGCCATC | -0.566
TTTATCATTTGTACCTCTCTGG | 0.594
TTTTTCTTAACTTTCTTTGAAT | -0.75
TTGTTGCATATGAACCTCCTTT | -0.831
TTGGATGACATTCTGAATCCTC | 0.399
TTTCTTGGAATCTTTCTTCAAA | -0.0994
TTGATTTATCATTTGTACCTCT | 0.236
TGAATCTTTCTTAGCATCCTTT | -0.674
TTGACTTCTTGGATTGTTCATT | -0.552
TAATTTTTTCTTATCCTTCTTT | 0.0107
TTGAATGTAGTCTTTTTGGATG | -0.77
TTGTCATGTCTAGTAACTGTTA | -0.717
TTGATGGAGGAACTCTACCTGT | -0.867
TTATTCTGTGAGTAATTCCTTA | -0.37

What follows are sequences tested against CYP20A1 in the same assay as above. Settings: shRNA.

Sequence | sensor-assay potency score (higher = more potent)
TAAATCGGTCAATTTTTCCTTC | 0.481
TACACTAAGAAGTACTGTGGTC | -0.206
TCCTTCAATATCTTGAAGCTGG | -0.788
TATCATACTGTCTTCTAGGATC | -0.814
TTTATCTAATAATTCTTCTGAA | -0.378
ATGCTGACAATATCTGAGCTGC | -0.739
TTCTTCTGAAAGCTTTAGGAGG | -0.987
TTCATCATCAAACCGATCTGGA | -0.00182
ATACTTTGTTTCAATAACCTGT | -0.318
TTTTGAACTTCTTCAGAGGTGG | 0.0133
TTTGCAGTTATTATGCAACTGG | -0.736
TTATCTAATAATTCTTCTGAAA | -1.37

These sequences were tested against CYP2E1 in the same assay as above. Settings: shRNA.

Sequence | sensor-assay potency score (higher = more potent)
TTCATGGAGCTTCTCTTCGATC | -1.27
TTATTGTAAAGCTGGAGCCAGG | -1.09
TAAACTTTTCTGGATCAGGAAA | -1.37
TCACTGTACTTGAACTTTCCAT | -0.768
ATGTAGGGCATCTCTTGCCTAT | -1.01
TATTCTTCAATTCCAACTGGAA | -0.685
